35 molecules from PubChem BioAssay (NCATS) can be followed below.

Calls of active or inactive are those of the source. Calls follow the shape of the full dose curve.

One assay is described as follows: qHTS drug screen for cell cycle checkpoint inhibitors in PARPi-resistant BRCA-mutant ovarian cancer cell lines. (AID 1963452). The following applies: PEO1/OlaR viability, CellTiter-Glo luminescence, 96 h; stronger effect = lower value. An outline of the steps: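 PEO1, PEO4 and PEO1/OlaR ovarian cancer cells, 600 per well, exposed 96 h at 37C to a dilution series. Viability read by CellTiter-Glo luminescence, normalized to DMSO and empty wells; activity summarized as Z-AUC.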
Background: In qHTS, concentration-response curves come from the screen itself.
Take `Cn1c(=O)c(Oc2ccc(F)cc2F)cc2cnc(NC3CCOCC3)nc21`: the Z-AUC is 1.26 (inactive).

In the case of `CN(C)N=Nc1nc[nH]c1C(N)=O`, the Z-AUC is 1.39 (inactive).

Turning to `Cc1c(C(=O)Nc2ccc(N3C[C@@H](C)O[C@@H](C)C3)nc2)cccc1-c1ccc(OC(F)(F)F)cc1`, the Z-AUC is 0.823 (inactive).

As for `CN(C)c1ccccc1CN1CCCN(Cc2ccccc2N(C)C)C1c1ccncc1`, the Z-AUC is -0.339 (inactive).

Still in this assay, the particulars now being: PEO1/OlaR viability, CellTiter-Glo luminescence, 96 h; measured here: PEO1 parental Z-AUC; stronger effect = lower value.
Turning to `Cc1ccc(NC(=O)c2cccc(N(C)C)c2)cc1NC(=O)c1ccc(O)cc1`, the Z-AUC was 1.05.

As to `O=C(O)CCNc1cc(N2CCc3ccccc3CC2)nc(-c2ccccn2)n1`, the Z-AUC turned out to be 0.477.

As for `CC(=O)NCCC(=O)N[C@@H](CCC(N)=O)C(=O)N[C@@H](CO)C(=O)N[C@@H](CCC(N)=O)C(=O)N[C@@H](CCC(N)=O)C(=O)N[C@H](C(=O)N[C@@H](Cc1ccccc1)C(=O)N[C@]1(C)CCCCCCC=CCCC[C@@](C)(C(=O)N[C@@H](CCC(N)=O)C(=O)N[C@@H](CC(N)=O)C(N)=O)NC(=O)[C@H](CC(C)C)NC(=O)[C@H](CC(C)C)NC(=O)[C@@H](CCCNC(=N)N)NC(=O)[C@H](Cc2c[nH]c3ccccc23)NC(=O)[C@H](CC(C)C)NC(=O)[C@H](CC(N)=O)NC1=O)[C@H](C)O`, the Z-AUC was -0.536.

As for `CC1CCN(c2cc(N3CCN(C)CC3)ccc2NC(=O)c2cc(C#N)c[nH]2)CC1`, the Z-AUC is -0.115.

Turning to `CNC(=O)c1cc(Oc2ccc(NC(=O)Nc3ccc(Cl)c(C(F)(F)F)c3)c(F)c2)ccn1`, the Z-AUC is 0.462.

Turning to `Cc1ccccc1C(=O)c1ccc(Nc2ccc(Br)cc2N)cc1Cl`, the Z-AUC was found to be 0.73.

For the molecule `Cc1cc(-c2ncc(CC(=O)Nc3ccc(-c4cnccn4)cn3)cc2C)ccn1`, the Z-AUC was -0.663.

`O=C(CO)N1CCC(c2[nH]nc(-c3ccc(Cl)cc3)c2-c2ccncn2)CC1`: the Z-AUC came to 0.349.

`COc1ccc(Cn2ccc3ccc(C(=O)NO)cc32)cc1`: the Z-AUC is 1.01.

With `CC1=C(CC(=O)O)c2cc(F)ccc2C1=Cc1ccc(S(C)=O)cc1` (stereo not given), the Z-AUC was determined as 0.811.

With `CCc1cccc(CC)c1NC(=O)N1Cc2[nH]nc(NC(=O)c3ccc(N4CCN(C)CC4)cc3)c2C1`, the Z-AUC worked out at 0.421.

With `Cn1cc(-c2ccc3nnc(Sc4ccc5ncccc5c4)n3n2)cn1`, the Z-AUC came to 1.65.

In the case of `CCCC1OC2C[C@@H]3[C@H]4CCC5=CC(=O)C=C[C@]5(C)[C@H]4C(O)C[C@]3(C)[C@]2(C(=O)CO)O1` (stereo not given in full), the Z-AUC was 0.534.

Regarding `CC[C@H](CC#N)OC(=O)N[C@@H](C)c1cccc(NC(=O)Nc2ccc(-c3cnco3)c(OC)c2)c1`, the Z-AUC was -0.393.

As for `Cc1ccccc1-n1c(Cn2nc(-c3cccc(O)c3)c3c(N)ncnc32)nc2cccc(C)c2c1=O`, the Z-AUC was -0.546.

With `NS(=O)(=O)c1ccc(Nc2nc(OCC3CCCCC3)c3[nH]cnc3n2)cc1`, the Z-AUC was -0.91.

For `c1ccc(-c2oc3ncnc(NC[C@@H]4CCCO4)c3c2-c2ccccc2)cc1`, the Z-AUC is -0.438.

With `CN[C@@H](C)[C@H]1[C@H](O)C[C@@]2(C)[C@@H]3CC[C@H]4C(C)(C)[C@@H](NC)CC[C@@]45C[C@@]35CC[C@]12C`, the Z-AUC worked out at 0.364.

Consider `CCn1c(-c2nonc2N)nc2cncc(CNC3CCNCC3)c21`, for which the Z-AUC came to 0.212.

On to `NC(=O)c1ccc(N(C(N)=O)c2c(F)cccc2F)nc1-c1ccc(F)cc1F`, for which the Z-AUC is -0.387.

Consider `C[C@]12CC[C@@H]3c4ccc(O)cc4CC[C@H]3[C@H]1[C@@H](O)[C@@H](O)[C@H]2O`, for which the Z-AUC worked out at 0.841.

For `COc1cc2ncn(-c3cc(OCc4ccccc4S(C)(=O)=O)c(C#N)s3)c2cc1OC`, the Z-AUC turned out to be 0.779.

As for `CN1CCc2c(n(Cc3ccc(C(=O)NO)cc3)c3ccccc23)C1`, the Z-AUC was determined as 0.892.

For `Clc1ccc(C2(c3ccc(-c4cn[nH]c4)cc3)CCNCC2)cc1`, the Z-AUC was found to be 0.18.

For the molecule `CC[C@H](C)n1cc(C)c2c(C(=O)NCc3c(C)cc(C)[nH]c3=O)cc(-c3ccc(N4CCNCC4)nc3)cc21`, the Z-AUC was 1.58.

Turning to `COC1CCC(C(=O)c2ccc3nc4c(cc3c2)CCCO4)CC1` (stereo not given), the Z-AUC was -0.298.

For the molecule `CCCCc1ccc(NS(=O)(=O)c2ccc(C)c(C(=O)N3CCN(c4cccc(C)c4C)CC3)c2)cc1`, the Z-AUC worked out at 1.5.

For the molecule `COc1cccc(OC)c1-c1cc(C(=O)NC2(C(=O)O)C3CC4CC(C3)CC2C4)nn1-c1ccnc2cc(Cl)ccc12` (stereo not given), the Z-AUC turned out to be 0.986.

As to `COc1cc(Nc2nc3ccccc3nc2NS(=O)(=O)c2ccc(NC(=O)c3ccc(C)c(OC)c3)cc2)cc(OC)c1`, the Z-AUC is -0.462.

With `CNC(=O)[C@H](Cc1ccccc1)NC(=O)[C@H](CC(C)C)[C@H](CSc1cccs1)C(=O)NO`, the Z-AUC is -0.157.

In the case of `COC(=O)[C@H](c1ccccc1Cl)N1CCc2sccc2C1`, the Z-AUC stood at 1.15.
